Hits are enriched below; roughly 10% of the tested compounds scored in any of these assays.
HEK293 tox: HEK 293 cell cytotoxicity; HEK 293 viability, ATP luminescence (CellTiter-Glo), 48-72 h; Potency, µM (series often up to 115 µM), without a hit: at the highest dose activity change, negative = cytotoxicity, actives largely listed as inhibitors; 6.6% of 94,000 active; also: nearly all actives have a fitted effect of over 60% in size
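Viability of HEK 293 cells, plated at 250 cells/well, was judged by cellular ATP after compound treatment for 48 or 72 hr. Luminescence was imaged 10 min after CellTiter-Glo addition at room temperature.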
NIH3T3 tox: kills NIH 3T3 cells | NIH 3T3 viability, CellTiter-Glo ATP luminescence, 48-72 h | Potency, µM (titrated, usually from 96.7 µM), without a hit: at the highest dose activity change, negative = cytotoxicity, usual class: inhibitors | 4.3% of 94,000 active; also: nearly all actives have a fitted effect of over 55% in size
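Viability of NIH 3T3 cells after 48 or 72 hr compound treatment at 37 °C was assessed by CellTiter-Glo, with luminescence imaged following a 10 min room-temperature step.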
NPR1 antag: antagonists of human natriuretic peptide receptor Npr1; 1.6% of 76,000 active; P16066; AID 1347048; Potency, µM (series often up to 46.3 µM), inactives show at the highest dose activity change, negative = inhibition, hits mostly inhibitors; HEK293 hNpr1 GloSensor cGMP, ANP-stimulated luminescence; calls by dose curve; also: nearly all actives have a fitted effect of over 60% in size
Target sequence (P16066 whole entry, looked up): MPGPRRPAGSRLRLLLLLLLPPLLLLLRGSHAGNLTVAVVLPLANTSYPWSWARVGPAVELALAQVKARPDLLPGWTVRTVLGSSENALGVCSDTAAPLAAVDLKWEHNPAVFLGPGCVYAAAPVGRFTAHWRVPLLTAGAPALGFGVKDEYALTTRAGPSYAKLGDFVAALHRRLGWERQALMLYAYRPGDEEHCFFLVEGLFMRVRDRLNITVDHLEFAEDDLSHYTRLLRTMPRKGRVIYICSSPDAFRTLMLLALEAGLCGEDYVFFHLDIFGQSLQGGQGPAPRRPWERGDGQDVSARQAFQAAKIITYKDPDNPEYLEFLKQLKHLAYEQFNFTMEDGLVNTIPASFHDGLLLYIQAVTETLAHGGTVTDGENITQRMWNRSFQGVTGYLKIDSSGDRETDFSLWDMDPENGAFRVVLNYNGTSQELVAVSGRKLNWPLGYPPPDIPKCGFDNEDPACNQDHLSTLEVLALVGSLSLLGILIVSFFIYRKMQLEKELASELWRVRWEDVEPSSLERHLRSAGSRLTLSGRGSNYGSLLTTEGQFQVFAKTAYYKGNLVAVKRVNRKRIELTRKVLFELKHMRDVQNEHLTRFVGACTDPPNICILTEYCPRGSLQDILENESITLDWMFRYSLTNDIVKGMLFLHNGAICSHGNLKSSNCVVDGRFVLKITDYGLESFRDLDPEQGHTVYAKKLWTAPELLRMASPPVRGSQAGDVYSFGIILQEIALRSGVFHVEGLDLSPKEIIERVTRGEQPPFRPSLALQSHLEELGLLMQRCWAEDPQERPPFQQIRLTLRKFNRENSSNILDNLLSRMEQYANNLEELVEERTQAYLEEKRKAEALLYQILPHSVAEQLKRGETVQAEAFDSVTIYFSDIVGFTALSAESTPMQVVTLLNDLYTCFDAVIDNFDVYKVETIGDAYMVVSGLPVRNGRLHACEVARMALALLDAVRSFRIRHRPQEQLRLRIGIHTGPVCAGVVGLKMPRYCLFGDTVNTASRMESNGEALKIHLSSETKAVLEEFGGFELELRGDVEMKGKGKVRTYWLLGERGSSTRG
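HEK293 cells stably expressing human Npr1 and cGMP GloSensor pGS-40F, loaded 2 h with 2% GloSensor reagent, given compound 30 min at room temperature. Luminescence read before and 20 min after 0.1 nM hNppA.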
GPT2 inhibitor: blocks human glutamate pyruvate transaminase 2; Potency, µM (doses to about 57.7 µM), inactives show at the top dose activity change, negative = inhibition, actives largely listed as inhibitors; Recombinant GPT2, coupled pyruvate oxidase/HRP Amplex Red fluorescence; Q8TD30; AID 1671188; 0.25% of 100,000 active; also: nearly all actives have a fitted effect of over 60% in size
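Inhibition is scored from Amplex Red fluorescence generated when pyruvate oxidase and HRP act on pyruvate released by GPT2. Reactions contain 10ng/uL enzyme, 250uM a-KG and 2mM L-alanine and run 30 min at room temperature.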
FLuc inh: inhibitors of firefly (Photinus pyralis) luciferase; P08659; purified P. pyralis luciferase, luminescence, biochemical; Potency, µM (titrated, usually from 115 µM), most hits filed as inhibitors; 2.5% of 76,000 active; AID 1347043; also: nearly all actives have a fitted effect of over 65% in size
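Luminescence read by CCD imager after adding enzyme (10nM final) to wells holding compound, titrated in qHTS. Substrates 10uM each D-luciferin and ATP; buffer 50mM Tris acetate pH 7.5, 10mM Mg acetate, Tween-20, BSA.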
* marks the source's active call; other numbers are inactive results; [ ] = dose if it differs, or a comment. Unless noted, calls follow the shape of the dose curve; as a rule, active = well fitted curve in the direction sought with a large enough effect; inconclusive = small, poorly fitted or top-dose-only effect, or another doubt; inactive = no such curve, though single readings can be large; an effect the other way counts as inactive or inconclusive. % is scaled to controls: 0 for no effect and ±100 for the full control effect; potency is read from the fitted curve at half-maximal effect.

For Cc1cc(Cn2cc3c4c(cccc42)[C@H](CC(C)C)N[C@H](C(=O)NCc2cncn2C)C3)no1 the results were HEK293 tox inconclusive, NIH3T3 tox -20.1%, NPR1 antag 1.6%, GPT2 inhibitor inconclusive and FLuc inh inactive.
`Cc1ccccc1S(=O)(=O)N1CCC(CCC(=O)O)CC1` gave HEK293 tox -0.5%, NIH3T3 tox inactive, NPR1 antag -0.9%, GPT2 inhibitor -2.4% and FLuc inh inactive.
`COc1ccc(C(=O)NC2CCN(c3cc(-c4ccc(Cl)cc4)[nH]n3)C2)c(OC)c1` (configuration not stated) gave HEK293 tox 44.7µM*, NIH3T3 tox 35.5µM*, NPR1 antag -26.7%, GPT2 inhibitor inconclusive and FLuc inh inactive.
`COc1ccc(CN2C(=O)[C@@H]3C[C@@H](CN3CC3CC3)Oc3ccccc32)cc1` gave HEK293 tox inconclusive, NIH3T3 tox 79.4µM*, NPR1 antag -29.7%[70.6 µM], GPT2 inhibitor -1.8%[88.5 µM] and FLuc inh inactive.
Screening COC(=O)c1ccc(N2CCN(C(=O)Cn3nnnc3CN(C)C(C)C)CC2)cc1 returned HEK293 tox -9.3%, NIH3T3 tox inconclusive, NPR1 antag 11.2%, GPT2 inhibitor inconclusive and FLuc inh inactive.
For COc1ncc(CN2CCc3c(n(CCOc4ccccc4)n(-c4ccccc4)c3=O)C2)cn1 the results were HEK293 tox inactive, NIH3T3 tox inconclusive, NPR1 antag 1.4%, GPT2 inhibitor -2.6% and FLuc inh inactive.
O=C1NC2(CCN(Cc3ccc(F)cc3)C2)COc2ccccc21 (configuration not stated) was read as HEK293 tox inconclusive, NIH3T3 tox 28.2µM*, NPR1 antag -15.6%[70.6 µM], GPT2 inhibitor 2.0%[88.5 µM] and FLuc inh inactive.
O=C(c1ccccc1Cl)N1CCc2nc(-c3ccc(Cl)cc3)nc(-c3ccccc3)c2C1 was read as HEK293 tox 25.1µM*, NIH3T3 tox inconclusive, NPR1 antag -2.1%, GPT2 inhibitor -15.8% and FLuc inh inconclusive.
For Cc1ccc(C(=O)NCCn2cccc2-c2nc(-c3ccccc3)no2)cc1 the results were HEK293 tox -0.9%, NIH3T3 tox -16.4%, NPR1 antag -1.7%, GPT2 inhibitor -1.8% and FLuc inh 0.891µM*.
Screening O=[S+]([O-])(c1cccs1)N1CCn2c(nnc2C2CC2)C1 returned HEK293 tox inactive, NIH3T3 tox 3.6%[138 µM], NPR1 antag 4.5%[70.6 µM], GPT2 inhibitor inactive and FLuc inh inactive.
For COc1ccc(-c2ccc3ncc(Nc4cnccn4)n3n2)cc1OC the results were HEK293 tox inconclusive, NIH3T3 tox 25.1µM*, NPR1 antag 4.0%[70.6 µM], GPT2 inhibitor inconclusive and FLuc inh inactive.
`Cc1csc(NC(=O)c2nc(C(O)c3ccccc3)oc2C)n1` (configuration not stated) gave HEK293 tox inconclusive, NIH3T3 tox 79.4µM*, NPR1 antag inconclusive, GPT2 inhibitor 0.5%[88.5 µM] and FLuc inh inactive.
Cn1ncc2c(C(=O)N3CCN(Cc4ccccc4)CC3)cc(-c3ccc(Cl)cc3)nc21 was read as HEK293 tox 39.8µM*, NIH3T3 tox inconclusive and GPT2 inhibitor 4.0%.
O=[S+]([O-])(NC1CCN(Cc2cccc(-c3ccc(F)c(F)c3)c2)CC1)c1cccc(C(F)(F)F)c1 was read as HEK293 tox 22.4µM*, NIH3T3 tox 14.1µM* and GPT2 inhibitor -13.0%.
Screening Cc1nnc2ccc(N3CCC(N[S+](=O)([O-])c4ccccc4)CC3)nn12 returned HEK293 tox 44.7µM* and NIH3T3 tox 31.6µM*.
Screening CN1CCN(C(=O)c2cn3cc(-c4ccccc4)sc3n2)CC1 returned HEK293 tox -22.2%[172 µM], NIH3T3 tox inconclusive and GPT2 inhibitor 0.4%[88.5 µM].
Cc1noc(C)c1Cn1cc2c3c(cccc31)[C@H](CC(C)C)N[C@H](C(=O)NCc1ccco1)C2 was read as HEK293 tox inconclusive, NIH3T3 tox 20µM*, NPR1 antag -17.8%, GPT2 inhibitor -12.0% and FLuc inh inactive.
`CO[C@H]1O[C@@H]2O[C@]3(C)CC[C@H]4[C@H](C)CC[C@@H]([C@H]1C)[C@@]24OO3` gave GPT2 inhibitor inactive.
CCN1c2cc(C(=O)Nc3cccc(C(F)(F)F)c3)ccc2C(=O)N2CCCCCC21 (configuration not stated) was read as HEK293 tox 12.6µM*, NIH3T3 tox inconclusive, NPR1 antag -15.2%, GPT2 inhibitor inactive and FLuc inh inactive.
Cc1cccc(N(C)C(=O)Cn2cccc2-c2nc(-c3ccccc3)no2)c1 was read as HEK293 tox 70.8µM*, NIH3T3 tox inconclusive, NPR1 antag -2.0%, GPT2 inhibitor 4.0% and FLuc inh inconclusive.
`CNC(=O)c1cc(-c2ccccc2F)cc2c1OCCN2Cc1cccnc1` gave HEK293 tox 89.1µM*, NIH3T3 tox inconclusive, NPR1 antag -28.0%[70.6 µM], GPT2 inhibitor -14.9%[88.5 µM] and FLuc inh inactive.
O=C1Nc2ccccc2CC12CCCN2Cc1ccc(Cl)cc1 (configuration not stated) was read as HEK293 tox inconclusive, NIH3T3 tox -29.4% and GPT2 inhibitor 3.3%.
`Cc1ccccc1-c1nccc2c(=O)cc(-c3cccnc3)oc12` gave HEK293 tox 112µM*, NIH3T3 tox 25.1µM*, NPR1 antag 4.2%[70.6 µM], GPT2 inhibitor -0.4%[88.5 µM] and FLuc inh inactive.
`COc1ccc(-c2nccn3cc(C(=O)NCCc4cccnc4)nc23)cc1` gave HEK293 tox -14.3%, NIH3T3 tox -21.3%, NPR1 antag -0.2%, GPT2 inhibitor 3.6% and FLuc inh inactive.
`COc1ccc(-c2cc(-c3ccncc3)cn3cncc23)cc1` gave HEK293 tox inconclusive, NIH3T3 tox 35.5µM*, NPR1 antag 3.6%[70.6 µM], GPT2 inhibitor 0.0%[88.5 µM] and FLuc inh inactive.
`Cn1cc(-c2cnc3[nH]cc(CC(=O)NCc4ccc5c(c4)OCO5)c3c2)cn1` gave HEK293 tox inconclusive, NIH3T3 tox inconclusive, NPR1 antag 0.4%[70.6 µM], GPT2 inhibitor inactive and FLuc inh inactive.
`COCCNC(=O)Cc1c[nH]c2ncc(-c3ccc(OC)cc3)cc12` gave HEK293 tox inconclusive, NIH3T3 tox 22.4µM*, NPR1 antag -4.0%[70.6 µM], GPT2 inhibitor inconclusive and FLuc inh inconclusive.
Screening Cc1noc(C)c1CC(=O)N1C[C@@H](Oc2ccccc2)C[C@@H]1C(=O)N1CCOCC1 returned HEK293 tox -2.7%, NIH3T3 tox -11.6%, NPR1 antag 7.9%, GPT2 inhibitor 0.4% and FLuc inh inactive.
Screening Cc1cccc(-c2nc3cc(C(=O)NCc4ccc(F)cc4)ccc3o2)n1 returned HEK293 tox inconclusive, NIH3T3 tox inconclusive and GPT2 inhibitor -22.6%[88.5 µM].
